The record followed here is ChEMBL document CHEMBL3988442, “University of Dundee, Small-Polar-MMV Screening Library” (2021).

Common to all, as to set-up: scale not given: direction of the effect not stated beside the values
Assay [1] has as its target Protein translocase subunit SecA (Escherichia coli (strain K12)) (UniProt P10408). As to the kind of experiment: Assay to Identify E. coli SecA ATPase Inhibitors. As to conditions: 30 µM. The assay is classed as functional.
In assay [2] the target is T1, Ubiquitin-activating enzyme e1, putative (Leishmania donovani (strain BPK282A1)) (UniProt E9BSI1).
T1 sequence (whole entry): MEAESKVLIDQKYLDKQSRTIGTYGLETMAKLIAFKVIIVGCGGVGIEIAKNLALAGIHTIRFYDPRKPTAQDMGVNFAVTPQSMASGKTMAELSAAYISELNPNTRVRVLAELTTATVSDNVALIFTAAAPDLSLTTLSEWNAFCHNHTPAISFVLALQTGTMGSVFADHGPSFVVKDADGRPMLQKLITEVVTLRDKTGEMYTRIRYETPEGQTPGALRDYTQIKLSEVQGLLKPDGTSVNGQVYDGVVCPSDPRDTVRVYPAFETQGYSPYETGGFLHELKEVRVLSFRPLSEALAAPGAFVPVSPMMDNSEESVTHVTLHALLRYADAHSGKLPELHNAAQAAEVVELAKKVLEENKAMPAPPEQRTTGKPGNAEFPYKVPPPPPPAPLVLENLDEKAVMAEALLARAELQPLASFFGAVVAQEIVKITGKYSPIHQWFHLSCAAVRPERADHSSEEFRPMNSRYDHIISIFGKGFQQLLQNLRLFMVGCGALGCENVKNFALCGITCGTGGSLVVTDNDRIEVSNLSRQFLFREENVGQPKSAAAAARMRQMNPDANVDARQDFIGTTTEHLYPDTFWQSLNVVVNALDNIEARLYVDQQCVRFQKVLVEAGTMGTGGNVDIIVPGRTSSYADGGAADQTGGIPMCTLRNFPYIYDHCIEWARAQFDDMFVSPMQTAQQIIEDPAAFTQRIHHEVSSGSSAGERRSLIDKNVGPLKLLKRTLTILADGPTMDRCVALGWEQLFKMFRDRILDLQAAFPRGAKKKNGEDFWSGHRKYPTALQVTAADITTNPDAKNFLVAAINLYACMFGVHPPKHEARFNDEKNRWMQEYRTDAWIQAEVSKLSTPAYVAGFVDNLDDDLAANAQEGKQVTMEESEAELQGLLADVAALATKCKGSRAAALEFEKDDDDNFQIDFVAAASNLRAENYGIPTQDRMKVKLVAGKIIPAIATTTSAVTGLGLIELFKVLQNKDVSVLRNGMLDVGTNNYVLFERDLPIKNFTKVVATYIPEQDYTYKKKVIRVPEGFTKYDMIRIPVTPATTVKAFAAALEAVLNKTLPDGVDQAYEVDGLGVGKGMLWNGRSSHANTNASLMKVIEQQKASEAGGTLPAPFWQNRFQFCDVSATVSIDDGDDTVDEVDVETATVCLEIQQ
As to the kind of experiment: Leishmania donovani Ubiquitin Activating Enzyme (LdE1). The assay is classed as functional. As to conditions: 30 µM.

The target of assay [3] is Sialic acid-binding Ig-like lectin 9 (Homo sapiens) (UniProt Q9Y336). As to the kind of experiment: Hs-Siglec9 ALPHAscreen SOP 20170721. The following applies: 10 µM.
Another assay concerns Trypanosoma cruzi. As to the kind of experiment: Trypanosoma cruzi phosphomannomutase and mannose-1-phosphate guanylyltransferase assay. The assay is classed as functional. The following applies: 10 µM.
Assay [4] deals with T2, Arginase-2, mitochondrial (Homo sapiens) (UniProt P78540).
T2 sequence (whole entry): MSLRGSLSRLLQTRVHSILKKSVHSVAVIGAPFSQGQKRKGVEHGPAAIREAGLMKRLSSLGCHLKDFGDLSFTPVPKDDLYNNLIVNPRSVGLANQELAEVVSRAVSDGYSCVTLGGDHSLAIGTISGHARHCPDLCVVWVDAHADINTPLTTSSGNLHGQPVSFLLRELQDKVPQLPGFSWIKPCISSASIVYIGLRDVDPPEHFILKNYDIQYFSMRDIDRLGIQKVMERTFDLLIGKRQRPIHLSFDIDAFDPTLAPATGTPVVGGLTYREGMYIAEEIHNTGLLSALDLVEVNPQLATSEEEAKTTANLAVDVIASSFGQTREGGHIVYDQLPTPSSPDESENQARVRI
Nature of the assay: in vitro enzyme assay to detect the production of urea directly proportional to the activity of Arginase II. Also: in the data most compounds retested in dose-response had high values. The assay is classed as functional. The following applies: 33.3 µM.

Assay [5] concerns the target T3, Proteasome subunit beta (Trypanosoma cruzi) (UniProt O96673).
T3 sequence (whole entry): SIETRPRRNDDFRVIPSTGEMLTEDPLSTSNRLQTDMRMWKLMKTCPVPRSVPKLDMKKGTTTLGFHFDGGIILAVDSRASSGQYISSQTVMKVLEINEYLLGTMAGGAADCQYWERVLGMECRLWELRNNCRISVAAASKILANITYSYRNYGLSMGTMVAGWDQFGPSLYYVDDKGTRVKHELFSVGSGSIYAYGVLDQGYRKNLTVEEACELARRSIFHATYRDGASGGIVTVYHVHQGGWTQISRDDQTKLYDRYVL
As to the kind of experiment: Trypanosoma cruzi proteasome chymotrypsin-like activity (TcProtChymo) assay. Also: in the data most compounds retested in dose-response had high values. The assay is classed as functional. The following applies: 9.37 µM.

A further assay is filed under the species Homo sapiens. As to the kind of experiment: To identify inhibition of the IFN signalling (Jak-Stat) pathway via expression of an eGFP reporter gene under the control of an IFN-stimulated response element (ISRE) containing MxA promoter. The assay is classed as functional. The following applies: 30 µM. In general terms: In a reporter assay the amount or activity of a reporter protein is the signal.

Assay [6] addresses T4, Tyrosyl-tRNA synthetase, putative (Trypanosoma cruzi (strain CL Brener)) (UniProt Q4DSP6).
T4 sequence (whole entry): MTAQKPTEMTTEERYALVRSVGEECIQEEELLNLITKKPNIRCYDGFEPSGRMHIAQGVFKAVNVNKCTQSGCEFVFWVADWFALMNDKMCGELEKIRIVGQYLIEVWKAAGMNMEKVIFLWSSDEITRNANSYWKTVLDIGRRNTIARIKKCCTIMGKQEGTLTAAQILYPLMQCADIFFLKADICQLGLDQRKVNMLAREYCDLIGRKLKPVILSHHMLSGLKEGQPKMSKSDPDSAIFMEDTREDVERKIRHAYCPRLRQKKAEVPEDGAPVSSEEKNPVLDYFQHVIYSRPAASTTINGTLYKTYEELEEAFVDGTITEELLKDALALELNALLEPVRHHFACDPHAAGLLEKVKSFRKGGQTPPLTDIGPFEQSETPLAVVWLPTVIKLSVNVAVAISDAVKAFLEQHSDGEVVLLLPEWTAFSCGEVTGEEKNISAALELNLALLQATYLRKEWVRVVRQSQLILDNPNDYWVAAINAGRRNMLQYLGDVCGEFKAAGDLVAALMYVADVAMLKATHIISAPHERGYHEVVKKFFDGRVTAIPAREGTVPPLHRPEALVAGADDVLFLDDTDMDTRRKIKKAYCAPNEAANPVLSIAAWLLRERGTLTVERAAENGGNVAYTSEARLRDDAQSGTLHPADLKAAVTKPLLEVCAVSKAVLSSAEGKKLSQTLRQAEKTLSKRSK
Nature of the assay: Trypanosoma cruzi tyrosyl tRNA synthetase (TcYRS) _High Tyrosine SOP. Also: in the data most compounds retested in dose-response had high values. The following applies: 30 µM. The format is functional.

Assay [7] addresses T4, Tyrosyl-tRNA synthetase, putative (Trypanosoma cruzi (strain CL Brener)). Nature of the assay: Trypanosoma cruzi tyrosyl tRNA synthetase (TcYRS) SOP. The format is functional. As to conditions: 30 µM.
The target of assay [8] is Chromo domain-containing protein 1 (Saccharomyces cerevisiae (strain ATCC 204508 / S288c) (Baker's yeast)) (UniProt P32657). Nature of the assay: ScCHD-1 Enzyme Inhibition Assay. Also: in the data most compounds retested in dose-response had high values. As to conditions: 30 µM. The assay is classed as functional.

For part of these data: Entries with a potency or affinity are not part of this list.

Chain of Protein translocase subunit SecA (Escherichia coli (strain K12)) (P10408 whole entry): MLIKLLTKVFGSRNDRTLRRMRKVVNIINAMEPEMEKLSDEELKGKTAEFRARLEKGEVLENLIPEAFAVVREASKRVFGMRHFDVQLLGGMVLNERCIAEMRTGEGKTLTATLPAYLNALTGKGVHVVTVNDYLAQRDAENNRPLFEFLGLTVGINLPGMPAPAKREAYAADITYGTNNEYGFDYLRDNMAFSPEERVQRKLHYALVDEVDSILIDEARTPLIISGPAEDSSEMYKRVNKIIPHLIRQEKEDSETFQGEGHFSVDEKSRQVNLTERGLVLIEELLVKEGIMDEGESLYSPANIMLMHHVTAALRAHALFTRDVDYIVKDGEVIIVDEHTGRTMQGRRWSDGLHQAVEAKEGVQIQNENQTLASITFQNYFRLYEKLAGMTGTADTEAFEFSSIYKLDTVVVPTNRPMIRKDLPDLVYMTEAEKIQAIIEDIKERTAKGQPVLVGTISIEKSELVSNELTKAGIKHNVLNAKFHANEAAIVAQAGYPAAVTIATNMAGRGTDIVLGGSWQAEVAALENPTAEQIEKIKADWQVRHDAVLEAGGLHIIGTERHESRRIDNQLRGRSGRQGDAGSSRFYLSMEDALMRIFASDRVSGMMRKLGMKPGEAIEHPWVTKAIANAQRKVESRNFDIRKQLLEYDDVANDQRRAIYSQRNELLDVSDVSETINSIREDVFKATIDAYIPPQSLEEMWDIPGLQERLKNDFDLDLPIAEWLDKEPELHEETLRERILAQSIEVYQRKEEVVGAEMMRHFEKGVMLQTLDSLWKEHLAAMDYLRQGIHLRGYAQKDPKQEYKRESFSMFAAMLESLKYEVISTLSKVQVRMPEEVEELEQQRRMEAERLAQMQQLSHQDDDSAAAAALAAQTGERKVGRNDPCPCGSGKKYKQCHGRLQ
Chain of Chromo domain-containing protein 1 (Saccharomyces cerevisiae (strain ATCC 204508 / S288c) (Baker's yeast)) (P32657 whole entry, the tested form may be a part): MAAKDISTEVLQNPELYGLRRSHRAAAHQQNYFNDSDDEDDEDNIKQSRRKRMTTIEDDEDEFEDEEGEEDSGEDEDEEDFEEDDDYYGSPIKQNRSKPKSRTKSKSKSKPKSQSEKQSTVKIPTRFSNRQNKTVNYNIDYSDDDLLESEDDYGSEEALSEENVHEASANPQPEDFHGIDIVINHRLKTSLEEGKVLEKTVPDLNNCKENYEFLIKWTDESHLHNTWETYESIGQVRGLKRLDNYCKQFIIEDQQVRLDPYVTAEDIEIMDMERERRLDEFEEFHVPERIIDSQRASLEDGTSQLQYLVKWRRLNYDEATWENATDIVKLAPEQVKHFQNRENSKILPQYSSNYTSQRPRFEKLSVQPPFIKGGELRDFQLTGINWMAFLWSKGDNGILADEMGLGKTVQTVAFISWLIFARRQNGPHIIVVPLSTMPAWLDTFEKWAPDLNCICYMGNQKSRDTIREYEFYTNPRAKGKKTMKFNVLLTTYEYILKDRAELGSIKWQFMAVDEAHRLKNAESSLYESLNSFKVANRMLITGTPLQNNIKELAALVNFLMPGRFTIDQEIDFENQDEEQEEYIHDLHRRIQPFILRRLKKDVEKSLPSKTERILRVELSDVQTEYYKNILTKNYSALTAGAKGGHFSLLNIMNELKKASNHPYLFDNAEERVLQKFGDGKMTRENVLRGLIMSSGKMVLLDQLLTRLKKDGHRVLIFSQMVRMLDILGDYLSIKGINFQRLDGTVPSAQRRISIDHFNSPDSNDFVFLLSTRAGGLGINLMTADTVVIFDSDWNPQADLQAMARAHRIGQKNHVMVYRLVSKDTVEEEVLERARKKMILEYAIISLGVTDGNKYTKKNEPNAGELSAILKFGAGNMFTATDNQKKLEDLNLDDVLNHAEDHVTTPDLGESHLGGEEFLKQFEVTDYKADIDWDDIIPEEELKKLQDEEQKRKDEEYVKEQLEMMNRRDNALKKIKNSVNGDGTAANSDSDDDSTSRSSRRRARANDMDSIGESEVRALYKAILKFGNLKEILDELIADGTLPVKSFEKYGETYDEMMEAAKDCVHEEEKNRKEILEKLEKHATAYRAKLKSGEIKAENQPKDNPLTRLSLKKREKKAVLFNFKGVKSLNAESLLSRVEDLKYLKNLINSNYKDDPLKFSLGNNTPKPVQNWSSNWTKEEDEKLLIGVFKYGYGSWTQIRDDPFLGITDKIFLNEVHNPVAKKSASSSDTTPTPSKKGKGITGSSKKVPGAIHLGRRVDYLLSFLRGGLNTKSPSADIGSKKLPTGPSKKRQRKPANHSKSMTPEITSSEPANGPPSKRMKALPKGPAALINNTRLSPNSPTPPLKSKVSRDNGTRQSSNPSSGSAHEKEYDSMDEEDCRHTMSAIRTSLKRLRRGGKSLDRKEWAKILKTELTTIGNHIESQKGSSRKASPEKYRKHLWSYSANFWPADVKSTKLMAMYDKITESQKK
Chain of Sialic acid-binding Ig-like lectin 9 (Homo sapiens) (Q9Y336 whole entry): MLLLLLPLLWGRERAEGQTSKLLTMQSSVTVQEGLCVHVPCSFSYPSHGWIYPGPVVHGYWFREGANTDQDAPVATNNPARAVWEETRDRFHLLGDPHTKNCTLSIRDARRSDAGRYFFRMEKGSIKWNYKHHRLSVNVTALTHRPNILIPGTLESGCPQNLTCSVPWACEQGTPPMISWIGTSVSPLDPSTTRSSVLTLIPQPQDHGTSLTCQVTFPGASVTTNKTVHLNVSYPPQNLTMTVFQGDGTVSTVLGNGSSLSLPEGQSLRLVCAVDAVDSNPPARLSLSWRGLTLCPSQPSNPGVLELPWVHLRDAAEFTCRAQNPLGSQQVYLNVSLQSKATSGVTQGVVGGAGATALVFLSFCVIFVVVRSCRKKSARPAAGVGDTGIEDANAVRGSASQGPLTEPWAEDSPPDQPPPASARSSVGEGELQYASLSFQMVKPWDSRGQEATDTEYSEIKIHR

For `Cn1cc(CNCC2Cn3nnc(-c4ccccc4)c3CO2)cn1` (stereo not given), the Percent Effect in assay [1] is -4.8%; in [2], 6.49%; in assay [3] it was 9.99%; with Trypanosoma cruzi, 4.97%; in assay [4], 13%; in assay [5], 4.68%. Moreover, the Percent Effect in the assay filed under Homo sapiens was -2.48%; in assay [6], 2.63%; in assay [7] it was 10.3%; in [8], 19%.
On to `CN(Cc1nnc(-c2ccco2)o1)C1CCCN(c2cccnn2)C1` (stereo not given), for which the Percent Effect in assay [1] was 2.65%; in assay [2], 10.3%; in assay [3] it was -14.4%; in the assay with Trypanosoma cruzi it was -2.91%; in assay [4], -0.82%; in assay [5], 28.4%. In addition, the Percent Effect in the assay filed under Homo sapiens amounted to 30.2%; in [6], 3.35%; in assay [7], 8.43%; in [8] it was 1.33%.
As to `O=C(Nc1nccs1)NC1CCN(Cc2ccccc2)C1` (stereo not given), the Percent Effect in assay [1] is 0.43%; in [2], 15.4%; in [3], -11.5%; in the assay on Trypanosoma cruzi, 7.04%; in [4], 4.51%; in assay [5] it was 9.13%. For the same compound, the Percent Effect is -11.6% in the assay filed under Homo sapiens, 6.22% in [6], 22.9% in assay [7] and 1.47% in assay [8].
Consider `CCCn1nc2c(cc1=O)CN(CC(=O)Nc1nnc(C)s1)CC2`, for which the Percent Effect was -7.9% in assay [1]; 13% in assay [2]; 10.3% in assay [3]; -3.92% with Trypanosoma cruzi; 3.07% in [4]; 11.8% in assay [5]. In addition, the Percent Effect in the assay listed under Homo sapiens is 1.49%; in assay [6], 2.94%; in [7], 9.41%; in assay [8] it was -8.62%.
On to `COC[C@@H]1CC[C@H]2[C@H](CCN2S(=O)(=O)c2cccc(C)c2)O1`, for which the Percent Effect was -1.1% in [1]; 6.49% in [2]; -6.71% in assay [3]; -4.38% with Trypanosoma cruzi; 2.43% in [4]; 16.1% in assay [5]. For the same compound, the Percent Effect is -2.75% in the assay filed under Homo sapiens, 0.526% in [6], 5.13% in assay [7] and -2.87% in assay [8].
On to `O=C1CCCN1Cc1nnc2n1CCN(Cc1ccoc1)CC2`, for which the Percent Effect is -6.7% in assay [1]; 9.09% in assay [2]; -2.11% in assay [3]; -3.94% in the assay with Trypanosoma cruzi; 1.83% in assay [4]; 0.601% in assay [5]. Also, the Percent Effect in the assay filed under Homo sapiens is 26.1%; in assay [6], -1.93%; in assay [7] it was -2.5%; in [8] it was -3.88%.
`O=C(c1ccno1)N1CCC2(CC1)C(=O)N(CC1CC1)c1ccccc12`: the Percent Effect in assay [1] was -0.905%; in assay [2], -29.9%; in assay [3], -1.46%; in the assay with Trypanosoma cruzi, -0.75%; in [4], 3.2%; in [5] it was 3%. In addition, the Percent Effect in the assay filed under Homo sapiens was 5.14%; in assay [6], 1.93%; in [7], 0%; in [8], -3.48%.
For `Cn1cnc2c1CCN(Cc1cccc(OCC(N)=O)c1)C2`, the Percent Effect in assay [1] was -0.391%; in assay [2] it was 15.4%; in assay [3], -8.42%; with Trypanosoma cruzi, 7.42%; in [4], 2.46%; in assay [5], 15.3%. Besides, the Percent Effect was 23.1% in the assay listed under Homo sapiens, 3.35% in [6], 18.1% in [7] and -7.71% in assay [8].
`Cc1cnn(CCNCc2nnc(C3CC3)o2)c1`: the Percent Effect is 2.37% in assay [1]; 26% in [2]; -7.5% in [3]; 0.746% with Trypanosoma cruzi; -8.4% in assay [4]; 16% in [5]. The Percent Effect was 32.1% in the assay filed under Homo sapiens, 6.86% in [6], 28.2% in assay [7] and -8.53% in assay [8].
As for `Cc1ccc(N2CCC3(CCCN(C(=O)c4cccnc4)C3)C2)nn1` (stereo not given), the Percent Effect in assay [1] is -10.1%; in [2], 1.3%; in [3] it was 11%; in the assay with Trypanosoma cruzi it was -3.41%; in assay [4], 0.405%; in assay [5], 16.1%. The Percent Effect in the assay filed under Homo sapiens was 2.17%; in [6] it was 0.526%; in assay [7], -10.3%; in assay [8] it was 0.442%.
On to `CO[C@@H]1CC[C@@H](N(C)C(=O)COc2ccc(F)cc2)[C@H]1O`, for which the Percent Effect in assay [1] is -0.0302%; in [2] it was 9.33%; in [3], 5.58%; in the assay with Trypanosoma cruzi, -6.31%; in assay [4] it was 5.31%; in assay [5], 10.8%. Besides, the Percent Effect in the assay listed under Homo sapiens is 9.43%; in assay [6], 1.06%; in assay [7], 7.5%; in [8], -24%.
As for `Cc1noc(C)c1CN(C)C(=O)NC1CCN(C2CC2)CC1`, the Percent Effect is -1.46% in [1]; 2.56% in [2]; 0.345% in [3]; 2.91% with Trypanosoma cruzi; -0.82% in [4]; -3.84% in assay [5]. In addition, the Percent Effect in the assay listed under Homo sapiens is -6.08%; in assay [6], 2.39%; in [7], 8.43%; in assay [8] it was 3.21%.
